# Screens as filed in PubChem.
# MBD2 DNA inh: inhibitors of MBD2 binding to methylated DNA, primary screen, biochemical, TR-FRET, DNA-binding domain, human | Methyl-CpG-binding domain protein 2 (Homo sapiens), Q9UBB5 | MBD2 binding to methylated oligonucleotide | inhibition, % at 4.4 µM | actives 0.31% (n = 370,000) | AID 686964, 2013; in the data active = inhibition above about 13%
# UHRF1 binding: UHRF1 methylated DNA binding inhibitors, primary screen, counter-screen for MBD2 inhibitor project, biochemical, TR-FRET, human UHRF1, single concentration. E3 ubiquitin-protein ligase UHRF1 (Homo sapiens), Q96T88. UHRF1 binding to methylated oligo. inhibition, % at 4.4 µM. actives 0.75% (n = 370,000); in the data active = inhibition above about 21%;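 also: UHRF1 SRA domain binding a hemimethylated CpG hairpin DNA probe; 0% = median of test compound wells and 100% = reference inhibitor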
# LEDGF integ inh: blockers of LEDGF/p75-dependent integrase strand transfer – biochemical, TR-FRET, high throughput, primary screen | HIV-1 integrase (with human LEDGF/p75) | TR-FRET IN-LEDGF/p75 DNA integration, Eu/Cy5 | inhibition, % at 3.7 µM | actives 0.64% (n = 370,000) | AID 743269, 2014;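 active = inhibition above the screen-wide mean plus 3 SD, cut at about 13% in these data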;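 also: signal is the Cy5 over europium emission ratio at 671 and 618 nm; 0% = plate median of compound wells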
# ABHD5-PLIN5 inh: ABHD5-PLIN5 interaction inhibitors, primary screen, cell lysate, split luciferase complementation, luminescence; Perilipin-5 (Homo sapiens) + 1-acylglycerol-3-phosphate O-acyltransferase ABHD5 (Homo …; Split G. princeps luciferase complementation, 4 h; inhibition, % at 4 µM; actives 0.78% (n = 360,000); AID 602281, 2012;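 active = inhibition above the mean inhibition across every tested compound plus 3 SD, cut at about 22% in these data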;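 also: 0% = DMSO only wells and the 100% control is not disclosed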
# PRMT1 FP inh: PRMT1 methyltransferase inhibitors, primary screen, biochemical, fluorescence polarization; inhibition, % at 2.79 µM; AID 652257, 2013; actives 1.3% (n = 370,000); Protein arginine N-methyltransferase 1 (Homo sapiens), Q99873; recombinant PRMT1, activity-based probe fluorescence polarization;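 active = inhibition above about 21% made by adding two undisclosed values, limit read from the data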
# Target sequence (Q99873 whole entry, looked up): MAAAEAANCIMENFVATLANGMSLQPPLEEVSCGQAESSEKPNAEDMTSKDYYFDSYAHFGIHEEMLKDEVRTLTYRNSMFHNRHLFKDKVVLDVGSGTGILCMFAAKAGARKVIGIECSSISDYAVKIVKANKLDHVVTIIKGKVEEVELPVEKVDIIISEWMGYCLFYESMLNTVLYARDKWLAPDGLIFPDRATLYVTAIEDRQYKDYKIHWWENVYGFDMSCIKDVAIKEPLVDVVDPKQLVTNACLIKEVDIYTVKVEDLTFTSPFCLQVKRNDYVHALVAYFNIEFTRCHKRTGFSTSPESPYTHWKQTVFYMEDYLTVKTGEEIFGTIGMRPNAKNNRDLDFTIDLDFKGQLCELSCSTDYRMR
# rCAG binder: binders of r(CAG) RNA repeats, primary screen, biochemical, fluorescence; r(CAG) RNA repeat, TO-PRO-1 dye displacement fluorescence; inhibition, % at 3 µM; actives 1.3% (n = 370,000);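 active = inhibition above the plate cutoff, the mean of all test compounds on that plate plus 3 SD, cut at about 35% in these data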;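 also: 0% = DMSO alone and 100% = 100 µM mitoxantrone as full dye displacement; higher means more dye released from RNA so lower well fluorescence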
# rCAG bind conf: small molecules binding CAG repeat RNA – biochemical, fluorescence, confirmation; actives 70% (n = 4,300); shares compounds with rCAG binder; r(CAG) RNA repeat, TO-PRO-1 dye displacement fluorescence; AID 652065, 2013; inhibition, % at 3 µM;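 active = inhibition above a per-plate cutoff, the mean inhibition of sample wells plus 3 SD, cut at about 35% in these data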;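 also: loss of TO-PRO-1 fluorescence as compound displaces dye from 1x1 AA loop RNA; 0% = DMSO only wells and 100% = 100 µM mitoxantrone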
# dCAG dye counter: displacement of TO-PRO-1 from CAG DNA duplex, counter-screen for rCAG RNA repeat binder project, biochemical, fluorescence, TO-PRO-1 dye, d(CAG) DNA oligo; d(CAG) DNA oligo TO-PRO-1 dye displacement; shares compounds with rCAG binder; actives 94% (n = 4,300); AID 652068, 2013; inhibition, % at 3 µM;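 active = inhibition above its plate's cutoff, the mean test-well inhibition plus 3 SD, cut at about 4.8% in these data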;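 also: 0% = DNA dye mix with DMSO and 100% = 100 µM mitoxantrone; hits displace the dye from DNA and so lower well fluorescence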
# dCAG dye DR: inhibitors of DNA CAG/GTC TO-PRO-1 complex, dose response, counter-screen for rCAG RNA repeat binder project, biochemical, fluorescence, TO-PRO-1 dye. shares compounds with rCAG binder. DNA CAG/GTC duplex TO-PRO-1 dye displacement fluorescence. IC50, µM. actives 20% (n = 250). AID 686960, 2013; in the data active = IC50 below about 10 µM
# PRMT1 confirm: PRMT1 methyltransferase inhibitors, confirmation, biochemical, fluorescence polarization, triplicate; shares compounds with PRMT1 FP inh; actives 42% (n = 3,300); inhibition, % at 2.79 µM; AID 687036, 2013; recombinant His-PRMT1, activity-based probe fluorescence polarization;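 active = mean inhibition across replicates above the hit cutoff derived for the earlier primary screen, cut at about 22% in these data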
# An asterisk follows results filed as active; i = inactive; x = not tested or not shown. This is a sample that favours compounds with a hit; in the whole collection about 4.1% have one here.
SMILES,MBD2 DNA inh,UHRF1 binding,LEDGF integ inh,ABHD5-PLIN5 inh,PRMT1 FP inh,rCAG binder,rCAG bind conf,dCAG dye counter,PRMT1 confirm,others
CCOC(=O)C1=C(C)N=c2s/c(=C/c3ccc(OCC(=O)O)cc3)c(=O)n2C1c1ccc(F)cc1 (configuration not stated),-2,-3,7,-12,37*,69*,77*,36*,11,
Cc1cccc(N2C(=O)C(O)=C(C(=O)c3cccs3)C2c2ccccc2)n1 (configuration not stated),1,-2,5,-10,0,6,x,x,x,
CCSc1nnc(NC(=O)CSc2sc3c(O)cc(=O)[nH]c3c2C#N)s1,11,32*,-1,3,27*,58*,63*,28*,10,
CCOc1cc(/C=C2\SC(=S)N(C(C(=O)O)c3ccccc3)C2=O)ccc1O (configuration not stated),-11,-8,6,2,25*,66*,62*,25*,-3,
O=C(CCc1ccccc1)N[C@H]1[C@H](OC(=O)c2ccco2)CCC[C@]12C(=O)N(Cc1ccccc1)c1ccccc12,-4,-1,-3,x,2,8,x,x,x,
O=C(O)c1ccc(C=Nn2c(-c3ccc(F)cc3)n[nH]c2=S)cc1,-3,0,1,x,0,3,x,x,x,
CCCCCn1nnnc1C1(C)CSCC(=O)N1Cc1ccco1 (configuration not stated),-5,4,0,x,-3,-1,x,x,x,
COCCN=c1scc(-c2cccs2)n1/N=C/c1ccc(O)c(O)c1O,3,6,6,-7,54*,48*,62*,30*,27*,dCAG dye DR=9.2*
c1nc(NCC2CCOC2)c2cc(-c3ccc4c(c3)OCO4)ccc2n1 (configuration not stated),-4,0,1,x,-3,x,x,x,x,
CCOc1ccc(C=Nn2c(-c3cccc(OC(C)C)c3)n[nH]c2=S)cc1,1,1,-2,x,29*,44*,46*,11*,10,
O=C1c2ccccc2C(=Cc2cccnc2)c2ccccc21,-1,-3,-3,7,7,15,x,x,x,
CCOc1cccc(CNCCO)c1OCc1ccc(Cl)cc1,-3,1,2,5,-1,4,x,x,x,
C=CCN1C(=O)[C@@H](CC(=O)NCc2cccs2)[C@]2(C(=O)OCC)CCCCC/C=C/12,-2,1,-1,x,-1,1,x,x,x,
COc1cccc2c1C(=O)c1c(O)c3c(c(O)c1C2=O)C[C@@](O)(C(=O)CO)C[C@@H]3O[C@H]1C[C@H](N)[C@@H](O)[C@H](C)O1,x,x,x,6,x,x,x,x,x,
O=C(CC1SC(=O)N(c2ccccc2)C1=O)Nc1ccc(Cl)cc1 (configuration not stated),2,0,-5,-18,26*,43*,8,6.6*,92*,
O=C(NCSc1ccnc(SCNC(=O)c2ccccc2)n1)c1ccccc1,3,0,0,-2,14,0,x,x,x,
COc1ccc2c(c1)C(=O)N(CCc1ccc(S(=O)(=O)NC(=O)NC3CCCCC3)cc1)C(=O)C2(C)C,1,1,0,4,2,38*,53*,15*,x,
COc1cc(/C=C2\S/C(=N/S(=O)(=O)c3ccccc3)NC2=O)c([N+](=O)[O-])cc1OC,-5,-8,1,-14,30*,77*,73*,33*,2,dCAG dye DR=6.6*
CCOC(=O)c1csc(NC(=O)C2CCCN(S(=O)(=O)c3cccs3)C2)n1 (configuration not stated),0,3,-2,x,7,2,x,x,x,
C[C@@H]1C=CCCO[C@]12C(=O)N(Cc1ccc(F)cc1)c1ccccc12,-7,-2,1,x,-1,-1,x,x,x,
CO[C@@]1(NC(=O)C2SC(=C(C(N)=O)C(=O)O)S2)C(=O)N2C(C(=O)O)=C(CSc3nnnn3C)CS[C@@H]21 (some centres not stated),3,10,6,3,37*,6,x,x,19,
O=C(c1cc(O)c(O)c([N+](=O)[O-])c1)c1ccccc1F,5,-2,-12,10,35*,35*,35*,6.4*,12,
O=C(CC1SC(=O)N(c2ccccc2)C1=O)Nc1ccc(Br)cc1 (configuration not stated),-6,-2,2,-8,32*,42*,9,8.1*,102*,
C=CCOc1c(Br)cc(/C=C2/NC(=S)N(C(C)=O)C2=O)cc1OC,-2,-1,1,-4,-3,20,x,x,x,
S=C(N/N=C/c1ccc2ncccc2c1)Nc1cccnc1,-2,-5,-6,-2,1,-2,x,x,x,
Cc1ccnc(NS(=O)(=O)c2ccc(NC(=O)c3cc(-c4ccc(Br)cc4)nc4ccccc34)cc2)n1,3,1,0,-1,1,39*,72*,33*,x,dCAG dye DR=i
